Activity calls are given as the source filed them.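 How the source made its calls, unless noted: active means mean inhibition above 46.5%, the solvent-only control mean plus 3 SD; inactive means the rest.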
How the values were obtained:
[1] = tested on: transactivating tegument protein VP16 (Human herpesvirus 1); assay: compounds suppressing VP16-driven luciferase signal – cell-based, luminescence, single concentration, counter-screen for SRC2 inhibitor project (AID 652007; in the data active means inhibition above about 36%); conditions: cell-based VP16 transactivation luciferase reporter, at 8.9 µM, active compounds read high
[2] = target: Nuclear receptor coactivator 2 (Homo sapiens) (UniProt Q15596); assay: inhibition of GAL4-SRC2 driven luciferase expression – cell-based, luminescence, HEK293, triplicate, confirmation (AID 652008); conditions: HEK293 GAL4-SRC2 luciferase reporter, at 8.9 µM, active compounds read high;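 further: 0% = DMSO-treated cells and 100% = Gossypol at 36 µM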
Nuclear receptor coactivator 2 (Homo sapiens), sequence (Q15596 whole entry, looked up, the tested form may be a part): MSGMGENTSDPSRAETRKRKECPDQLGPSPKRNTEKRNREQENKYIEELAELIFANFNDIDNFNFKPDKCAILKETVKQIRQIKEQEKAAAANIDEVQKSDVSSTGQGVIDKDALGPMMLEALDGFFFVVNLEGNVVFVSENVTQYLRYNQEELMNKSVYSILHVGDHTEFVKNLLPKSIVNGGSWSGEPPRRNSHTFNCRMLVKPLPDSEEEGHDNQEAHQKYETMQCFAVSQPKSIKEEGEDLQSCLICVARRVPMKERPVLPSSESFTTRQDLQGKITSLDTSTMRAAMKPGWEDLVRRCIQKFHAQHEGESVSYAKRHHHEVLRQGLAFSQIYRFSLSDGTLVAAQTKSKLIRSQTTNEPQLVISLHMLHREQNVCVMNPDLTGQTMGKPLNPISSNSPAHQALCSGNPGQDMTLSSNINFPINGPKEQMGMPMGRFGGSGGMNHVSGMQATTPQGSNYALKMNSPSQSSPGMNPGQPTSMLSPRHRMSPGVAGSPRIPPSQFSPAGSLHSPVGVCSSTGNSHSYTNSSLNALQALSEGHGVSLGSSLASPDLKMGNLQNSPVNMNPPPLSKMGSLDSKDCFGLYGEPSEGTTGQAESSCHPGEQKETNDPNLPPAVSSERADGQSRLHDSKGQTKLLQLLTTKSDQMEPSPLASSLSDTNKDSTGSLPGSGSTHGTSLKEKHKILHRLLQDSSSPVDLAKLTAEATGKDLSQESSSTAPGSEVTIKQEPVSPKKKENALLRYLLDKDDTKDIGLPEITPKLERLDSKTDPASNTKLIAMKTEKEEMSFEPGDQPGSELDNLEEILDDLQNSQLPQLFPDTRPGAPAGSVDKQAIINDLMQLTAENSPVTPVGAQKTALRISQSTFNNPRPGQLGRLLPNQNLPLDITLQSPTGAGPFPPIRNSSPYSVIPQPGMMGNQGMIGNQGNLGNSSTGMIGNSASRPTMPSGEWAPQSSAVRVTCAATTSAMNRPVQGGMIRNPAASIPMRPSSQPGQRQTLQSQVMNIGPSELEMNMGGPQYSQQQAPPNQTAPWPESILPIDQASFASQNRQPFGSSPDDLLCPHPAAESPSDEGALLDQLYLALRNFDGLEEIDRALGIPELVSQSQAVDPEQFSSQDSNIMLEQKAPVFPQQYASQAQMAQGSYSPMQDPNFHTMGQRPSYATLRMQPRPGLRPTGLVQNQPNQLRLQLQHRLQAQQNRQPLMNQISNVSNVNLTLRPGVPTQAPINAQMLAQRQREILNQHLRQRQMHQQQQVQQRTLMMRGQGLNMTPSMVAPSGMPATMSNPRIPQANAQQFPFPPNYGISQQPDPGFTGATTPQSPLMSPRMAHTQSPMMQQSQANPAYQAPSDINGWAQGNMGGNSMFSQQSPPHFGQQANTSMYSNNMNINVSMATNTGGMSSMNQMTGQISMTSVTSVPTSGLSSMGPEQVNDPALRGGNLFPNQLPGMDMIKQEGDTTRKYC

| SMILES | inhibition [1] | inhibition [2] |
| --- | --- | --- |
| Cn1c(=N)n(CC(=O)c2ccc(F)cc2)c2ccccc21 | -28.2% (inactive) | -22.8% (inactive) |
| O=c1ccn(Cc2ccc(F)cc2)c2ccnc(C(F)(F)F)c12 | 14.8% (inactive) | 16.6% (inactive) |
| O=C(Cn1cnc2ccccc21)N/N=C/C(Br)=C/c1ccccc1 | -14% (inactive) | -5.7% (inactive) |
| CCOC(=O)C1=C[C@@H](c2ccccc2)N(S(=O)(=O)c2ccc(C)cc2)[C@H]1c1ccc(F)cc1 | -7.61% (inactive) | -5.87% (inactive) |
| CC1CCc2nc(NC(=O)c3ccco3)sc2C1 (stereo unspecified) | -23.2% (inactive) | 11.1% (inactive) |
| Cc1sc2ncnc(N3CCC(C(=O)Nc4ccc(S(N)(=O)=O)cc4)CC3)c2c1C | -3.11% (inactive) | 30.8% (inactive) |
| NC1=NC(=O)/C(=C\c2cccnc2)S1 | -14.6% (inactive) | 35.6% (inactive) |
| Cc1ccc2sc(N(CCCN(C)C)C(=O)CCS(=O)(=O)c3ccccc3)nc2c1C | 1.51% (inactive) | 27.7% (inactive) |
| Cc1ccc(-c2noc(CCC(=O)NCCN3CCN(Cc4ccccc4)CC3)n2)cc1 | 12.2% (inactive) | 41.6% (inactive) |
| N/C(=N\OC(=O)c1ccc(Cl)cc1Cl)c1ccccn1 | -75.5% (inactive) | -25.1% (inactive) |
| COc1ccc(S(=O)(=O)Nc2ccc(C)cn2)cc1 | -11.7% (inactive) | -15.4% (inactive) |
| C=CCN=C1NN=C(c2cc(C)n(CCOC)c2C)CS1 | 69.5% (active) | 86% (active) |
| CCc1ccc(-c2nc(CSCC(=O)NC3CC3)c(C)o2)cc1 | 47.6% (active) | 35.1% (inactive) |
| COC(=O)c1nn(-c2ccc3c(c2)CCN3C(C)=O)cc1O | -21.8% (inactive) | 43.5% (inactive) |
| COc1ccc(C(=O)OCC(=O)Nc2ccc3c(c2)OCCO3)c(OC)c1 | 6.79% (inactive) | -39% (inactive) |
| COc1ccc([C@H]2CC(=O)C=C(c3ccc(Oc4ccccc4)cc3)C2)cc1OC | 10.7% (inactive) | 15.4% (inactive) |
| Cc1ccc(S(=O)(=O)N2CCC(C(=O)Nc3ccc(S(=O)(=O)N4CCOCC4)cc3)CC2)cc1 | 8% (inactive) | 30.2% (inactive) |

| SMILES | inhibition [1] | inhibition [2] |
| --- | --- | --- |
| COc1cc2ncnc(NCc3ccc4c(c3)OCO4)c2cc1OC | 7.59% (inactive) | -5.74% (inactive) |
| O=S(=O)(c1ccc(Cl)cc1)c1snnc1-c1ccccc1 | 31.6% (inactive) | 76.7% (active) |
| Cc1cccc(C(=O)Nc2ccc(CC(=O)O)cc2)c1 | -2.26% (inactive) | 26.9% (inactive) |
| Cc1cc(C)cc(NC(=O)Nc2cc(S(=O)(=O)N(C)C)ccc2C)c1 | -9.93% (inactive) | -21.3% (inactive) |
| Cc1ccc(/C=C2\SC(=S)N(CCCC(=O)Nc3cc(C)on3)C2=O)cc1 | 31.6% (inactive) | 68.8% (active) |
| CC(C)(C)c1ccc(-c2noc(CCC(=O)NCc3ccco3)n2)cc1 | 40.9% (active) | 59.5% (active) |
| COCc1cc(N2CCN(C(=O)OC(C)(C)C)C[C@H]2C)ccc1N1CCS(=O)(=O)CC1 | 5.52% (inactive) | 33.9% (inactive) |
| O=C(CCCN1C(=O)/C(=C/c2cccs2)SC1=S)Nc1ccccn1 | 12.4% (inactive) | 10.9% (inactive) |
| COc1cc(CNc2ccc3[nH]c(=O)[nH]c3c2)cc(Br)c1OCc1ccc(F)cc1 | 1.78% (inactive) | 29.9% (inactive) |
| CCOc1ccc(-c2cc(CCCC(=O)NCc3ccc(C)cc3)no2)cc1 | 31.4% (inactive) | 60.2% (active) |
| O=[N+]([O-])c1cc(C(F)(F)F)ccc1NCCCCNS(=O)(=O)c1ccc(Cl)cc1 | 3.03% (inactive) | 43.3% (inactive) |
| C=CCc1c(C)nc(SC(C)C)[nH]c1=O | 0.2% (inactive) | -25.4% (inactive) |
| Cc1ccccc1CS(=O)(=O)c1ccc(C(=O)N2CCOCC2)cc1[N+](=O)[O-] | 14.6% (inactive) | 24.6% (inactive) |
| CC(=O)C1=CCC(c2ccccc2Cl)N(S(=O)(=O)c2ccc(C)cc2)C1 (stereo unspecified) | 13.9% (inactive) | 15.3% (inactive) |
| COc1cc(NC(=O)c2cccs2)c(C(=O)OCC(=O)c2cc(C)n(-c3ccccc3)c2C)cc1OC | 27.5% (inactive) | 67% (active) |
| CC(C)(C)NS(=O)(=O)c1ccc(Oc2ncc(C(F)(F)F)cc2Cl)cc1 | -20% (inactive) | 14.2% (inactive) |

— PubChem BioAssay
